Drawing on PubChem BioAssay (EPA / NIEHS), this text covers outcome and AC50 for eleven molecules.

Usually AC50 stands for the concentration at which the activity in the assay is half-maximal.

Experiment [1] addresses Nucleoli Translocation, AR (gene 367) (UniProt P10275). The experiment in a line: UPITT_HCI_U2OS_AR_TIF2_Nucleoli_Antagonist: University of Pittsburgh U2OS Androgen Receptor-Transcriptional Intermediary Factor 2 (AR-TIF2) Antagonism High Content Imaging Assay for Nucleoli Translocation (AID 2283997; active = hit-call score of the fitted dose curve at least 0.9, where 1 is the maximum). In short, it runs like this:
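An antagonist-mode imaging screen: engineered U2OS (AR-RFP, TIF2-GFP) exposed to 20 uM compound, 0.2% DMSO. Activity reflects nucleolar red fluorescence change relative to DHT baseline.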

For experiment [2], the target named is Ratio of Nucleoli Translocation and Cytoplasm, AR (gene 367) (UniProt P10275). The experiment in a line: UPITT_HCI_U2OS_AR_TIF2_Nucleoli_Cytoplasm_Ratio_Agonist: University of Pittsburgh U2OS Androgen Receptor-Transcriptional Intermediary Factor 2 (AR-TIF2) Agonism High Content Imaging Assay for Ratio of Nucleoli Translocation and Cytoplasm (AID 2284000; active = hit-call score of the fitted dose curve at least 0.9, where 1 is the maximum;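 note: hits raise the red nucleolar to cytoplasm ratio above vehicle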). The essentials:
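Primary screen at 20 uM final (0.2% DMSO), then triplicate confirmation and dose-response from 0.195 to 50 uM final (0.5% DMSO). Cells: U2OS with AR-RFP and TIF2-GFP. Endpoint is the nucleoli/cytoplasm red-fluorescence ratio, gain-of-signal vs DMSO.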

Experiment [3] is described as follows: CCTE_Shafer_MEA_acute_spike_number: CCTE's Neural Acute Assay for Total Number of Spikes, Shafer Lab (AID 2284008).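 For AC50: curve fitted for decrease in spike count so AC50 reflects inhibitors.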 The essentials:
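Primary rat cortical neurons on 16-electrode MEA wells; on DIV 13 or 15, 40-min baseline then 40-min recording with compound (0.03-40 uM) at 37 C. Spikes detected at 8x rms noise; percent change versus baseline, DMSO as negative control.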

Experiment [4] is described as follows: CCTE_Shafer_MEA_acute_firing_rate_mean: CCTE's Neural Acute Assay for Mean Firing Rate, Shafer Lab (AID 2284009).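 Note: analyzed for loss of signal so actives lower firing rate relative to DMSO.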 In short, it runs like this: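 Spontaneous spiking of primary rat cortical networks, DIV 13/15, 37 C. Compound 0.03-40 uM, n ≥3 wells; 40 min baseline vs 40 min treated. Endpoint fitted in loss-of-signal direction against DMSO.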
Experiment [5] can be described thus: CCTE_Harrill_HTTr_Viability_MCF7: CCTE's 6-hour Cell Viability Assessment for the High-Throughput Transcriptomics (HTTr) Platform, in MCF-7 cells cultured in DMEM + 10% fetal bovine serum, Harrill Lab (AID 2284010). In short, it runs like this:
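Eight-point concentration series, six-hour exposure. Propidium iodide exclusion imaged to assess membrane integrity as a cytotoxicity readout; bidirectional fitting was done with DMSO as negative control and activity baseline.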

Experiment [6] can be described thus: CCTE_Harrill_HTTr_Apoptosis_MCF7: CCTE's 6-hour Apoptosis Assessment for the High-Throughput Transcriptomics (HTTr) Platform, in MCF-7 cells cultured in DMEM + 10% fetal bovine serum, Harrill Lab (AID 2284011). The essentials:
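MCF-7 cells in DMEM + 10% fetal bovine serum were exposed to chemicals for 6 hours over an eight-point dilution series. Caspase-3/7 activation was imaged by high content imaging with CellEvent Caspase 3/7 Green; bidirectional fitting used DMSO as baseline.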

Experiment [7] in a line: CCTE_Harrill_HTTr_CellCount_MCF7: CCTE's Cell Proliferation Assessment for the High-Throughput Transcriptomics (HTTr) Platform, Harrill Lab (AID 2284012; active = hit-call score of the fitted dose curve at least 0.9, where 1 is the maximum;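 note: count of Hoechst-stained nuclei per well by high-content imaging in MCF-7 cells; cells exposed to compound for six hours; intended direction is loss of nuclei count meaning fewer cells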). In short, it runs like this:
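For this full-screen endpoint, MCF-7 cultures received eight compound dilutions for six hours. Well nuclei counts from Hoechst imaging were analyzed relative to DMSO.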

Experiment [8] can be described thus: CCTE_Shafer_MEA_acute_burst_number: CCTE's Neural Acute Assay for Single-Electrode Bursts, Shafer Lab (AID 2284013). In short, it runs like this: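 Burst totals were derived with adaptive spike detection (8x rms threshold) on filtered signals from rat cortical cultures; change relative to pre-treatment baseline after 40-min compound exposure (0.03-40 uM) was fitted in the negative direction against DMSO.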

Experiment [9] addresses Ratio of Nucleoli Translocation and Cytoplasm, AR (gene 367) (UniProt P10275). The experiment in a line: UPITT_HCI_U2OS_AR_TIF2_Nucleoli_Cytoplasm_Ratio_Antagonist: University of Pittsburgh U2OS Androgen Receptor-Transcriptional Intermediary Factor 2 (AR-TIF2) Antagonism High Content Imaging Assay for Ratio of Nucleoli Translocation and Cytoplasm (AID 2283999; active = hit-call score of the fitted dose curve at least 0.9, where 1 is the maximum;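 note: antagonists lower the DHT-driven ratio of nucleolar to cytoplasmic red signal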). The essentials: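 This antagonist-mode endpoint tracks AR-RFP localisation, the nucleolus-to-cytoplasm intensity ratio, in TIF2-GFP-coexpressing U2OS cells. DMSO stays at or below 0.5%; testing spans 20 uM single-dose and 0.195–50 uM series, with DHT setting the activity baseline.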

A short description of experiment [10]: CCTE_Simmons_MITO_basal_resp_rate: CCTE's HepG2 Seahorse XF Respirometric Screening Assay at Basal Respiratory State, Simmons Lab (AID 2284001). Conditions: actives raise or lower the signal. In short, it runs like this: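 Readout is oxygen consumption rate after test compound injection, measured by Seahorse XF in HepG2 cells. Seven concentrations from 125 nM up to 100 uM final are tested, and activity in either direction is fitted against DMSO.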

Experiment [11] can be described thus: CCTE_Simmons_MITO_max_resp_rate: CCTE's HepG2 Seahorse XF Respirometric Screening Assay at Maximal Respiratory State [uncoupled], Simmons Lab (AID 2284002). Conditions: actives raise or lower the signal. The essentials:
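HepG2 oxygen consumption was read on a Seahorse XF96 after FCCP uncoupler injection, following test compound injection; 7 concentrations, 125 nM–100 uM final, three biological replicates. Bidirectional fitting against DMSO vehicle baseline.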

Experiment [12] in a line: CCTE_Simmons_MITO_inhib_resp_rate: CCTE's HepG2 Seahorse XF Respirometric Screening Assay at Inhibited Respiratory State [full ETC block], Simmons Lab (AID 2284006). Conditions: actives raise or lower the signal. The essentials: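 Test chemicals at seven final concentrations (125 nM–100 uM) in three biological replicates, with DMSO as vehicle. HepG2 oxygen consumption was then tracked on a Seahorse XF96 for 72 min through FCCP and rotenone/antimycin A phases, with the inhibited-phase rate as the endpoint.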

The next experiment deals with DIO1 (gene 1733). Nature of the experiment: CCTE_GLTED_hDIO1: CCTE's human Deiodinase 1 (DIO1) Inhibition Assay, Great Lakes Toxicology and Ecology Division (GLTED) Lab (AID 2283987; active = hit-call score of the fitted dose curve at least 0.9, where 1 is the maximum;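 note: isolated human DIO1 enzyme in a cell-free setup rather than cells; enzyme activity read as free iodide liberated from substrate via Sandell-Kolthoff colorimetry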). In short, it runs like this: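 Cell-free human DIO1 enzyme was incubated with test chemical for 3 h, and iodide released from substrate was measured by Sandell-Kolthoff absorbance. Loss of signal versus DMSO baseline indicated inhibition; plates were run in triplicate.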

Experiment [13] in a line: CCTE_Harrill_HTTr_Viability_PRF_DMEM_24hr: (Pilot) CCTE's 24-hour Cell Viability Assessment for the High-Throughput Transcriptomics (HTTr) Platform, in MCF-7 cells cultured in phenol red-free DMEM + 10% charcoal-stripped fetal bovine serum, Harrill Lab (AID 2283980). The essentials:
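Propidium iodide exclusion imaged at 24 h after dosing scores viability; cells were MCF-7 grown in phenol red-free DMEM plus 10% charcoal-stripped serum, tested in eight concentrations, fitted in both directions against DMSO.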

A short description of experiment [14]: CCTE_Harrill_HTTr_Apoptosis_DMEM_6hr: (Pilot) CCTE's 6-hour Apoptosis Assessment for the High-Throughput Transcriptomics (HTTr) Platform, in MCF-7 cells cultured in DMEM + 10% fetal bovine serum, Harrill Lab (AID 2283981). In short, it runs like this: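 MCF-7 cells grown in DMEM + 10% FBS were exposed for 6 hours to an eight-point dilution series. CellEvent Caspase 3/7 Green signal was imaged; activity fitted bidirectionally against DMSO.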

Experiment [15] is described as follows: CCTE_Harrill_HTTr_Apoptosis_DMEM_12hr: (Pilot) CCTE's 12-hour Apoptosis Assessment for the High-Throughput Transcriptomics (HTTr) Platform, in MCF-7 cells cultured in DMEM + 10% fetal bovine serum, Harrill Lab (AID 2283982). The essentials:
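Caspase-3/7 activity was measured by high-content imaging (CellEvent Caspase 3/7 Green) after a 12-hour exposure of MCF-7 cells grown in DMEM with 10% FBS. Eight-point concentration series, fitted bidirectionally against vehicle.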

The nature of experiment [16]: CCTE_Harrill_HTTr_Apoptosis_DMEM_24hr: (Pilot) CCTE's 24-hour Apoptosis Assessment for the High-Throughput Transcriptomics (HTTr) Platform, in MCF-7 cells cultured in DMEM + 10% fetal bovine serum, Harrill Lab (AID 2283983). In short, it runs like this:
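Caspase-3/7 activity read by high-content imaging (CellEvent Green reagent) 24 h after dosing. MCF-7 cells grown in DMEM with 10% FBS received an eight-point concentration series; fits were bidirectional versus DMSO.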

Experiment [17] in a line: CCTE_Harrill_HTTr_Apoptosis_PRF_DMEM_6hr: (Pilot) CCTE's 6-hour Apoptosis Assessment for the High-Throughput Transcriptomics (HTTr) Platform, in MCF-7 cells cultured phenol red-free DMEM + 10% charcoal-stripped fetal bovine serum, Harrill Lab (AID 2283984). The essentials:
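Caspase-3/7 activity (CellEvent Green) read by high-content imaging 6 h after dosing, eight concentrations. Cells: MCF-7, phenol red-free DMEM with 10% charcoal-stripped serum. Curves fit both directions against DMSO.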

Experiment [18] can be described thus: CCTE_Harrill_HTTr_Apoptosis_PRF_DMEM_24hr: (Pilot) CCTE's 24-hour Apoptosis Assessment for the High-Throughput Transcriptomics (HTTr) Platform, in MCF-7 cells cultured in phenol red-free DMEM + 10% charcoal-stripped fetal bovine serum, Harrill Lab (AID 2283986). In short, it runs like this:
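Eight concentrations tested for 24 h on MCF-7 grown in charcoal-stripped serum, phenol red-free DMEM. High content imaging of CellEvent Caspase 3/7 Green signal gives apoptosis read-out, fitted both ways relative to DMSO.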

Experiment [19] in a line: CCTE_Simmons_MITO_viability: CellTiter-Glo Viability Assessment for CCTE's HepG2 Seahorse XF Respirometric Screening Assay [post-hoc], Simmons Lab (AID 2284007; active = hit-call score of the fitted dose curve at least 0.9, where 1 is the maximum;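 for AC50: cells exposed to chemical for 90 min before the ATP read; actives lower ATP signal relative to DMSO baseline meaning reduced viability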). The essentials: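 Post-hoc viability check on the HepG2 respirometry plates: luciferase-based ATP signal measured once, after 90 min compound exposure spanning 125 nM–100 uM final. Activity was referenced to DMSO as baseline.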
On the technique in general: Cellular ATP, detected with luciferase, serves as a proxy for viable cell number.

Results filed as inconclusive are left out. Active and inactive are the calls of the source. Rule for the calls, unless noted: active = hit-call score of the fitted dose curve at least 0.9, where 1 is the maximum; inactive = score below 0.9.

Sequence of Nucleoli Translocation, AR (gene 367) (P10275 whole entry, looked up): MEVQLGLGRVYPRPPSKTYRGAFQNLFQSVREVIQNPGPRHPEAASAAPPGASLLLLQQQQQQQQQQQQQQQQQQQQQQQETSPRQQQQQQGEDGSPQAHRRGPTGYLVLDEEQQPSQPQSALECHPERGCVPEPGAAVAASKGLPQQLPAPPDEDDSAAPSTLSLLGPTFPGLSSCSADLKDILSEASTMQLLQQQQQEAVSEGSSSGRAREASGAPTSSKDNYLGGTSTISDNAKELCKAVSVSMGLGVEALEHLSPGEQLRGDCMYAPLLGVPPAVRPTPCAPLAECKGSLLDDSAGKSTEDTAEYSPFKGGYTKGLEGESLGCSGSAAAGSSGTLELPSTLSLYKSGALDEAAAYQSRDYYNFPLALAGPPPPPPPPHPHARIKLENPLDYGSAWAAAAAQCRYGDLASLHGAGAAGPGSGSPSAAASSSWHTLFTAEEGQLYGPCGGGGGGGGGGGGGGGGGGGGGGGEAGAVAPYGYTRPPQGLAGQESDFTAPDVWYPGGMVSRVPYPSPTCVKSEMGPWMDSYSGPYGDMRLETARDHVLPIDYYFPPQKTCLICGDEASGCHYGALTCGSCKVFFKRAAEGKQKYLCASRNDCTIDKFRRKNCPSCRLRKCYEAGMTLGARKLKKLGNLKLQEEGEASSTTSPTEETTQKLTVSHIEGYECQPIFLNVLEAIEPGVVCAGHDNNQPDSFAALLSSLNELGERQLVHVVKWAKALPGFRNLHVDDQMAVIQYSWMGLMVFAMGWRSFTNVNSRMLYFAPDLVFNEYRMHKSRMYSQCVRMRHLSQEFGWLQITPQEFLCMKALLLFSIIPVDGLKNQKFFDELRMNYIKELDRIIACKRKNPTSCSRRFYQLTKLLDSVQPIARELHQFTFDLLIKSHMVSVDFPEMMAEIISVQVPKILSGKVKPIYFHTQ
Sequence of Ratio of Nucleoli Translocation and Cytoplasm, AR (gene 367) (P10275 whole entry, looked up): as above

Consider `Nc1nc(=S)c2[nH]cnc2[nH]1`, for which the molecule was classed as inactive in experiment [1], in experiment [2], in experiment [3], in [4], in [5] and in experiment [6]. In addition, the molecule was called inactive in experiment [7] and in experiment [8].
Regarding `CCC(C)N(C)C(=O)c1cc2ccccc2c(-c2ccccc2Cl)n1` (stereo unspecified), the molecule was classed as inactive in [1], in [9], in experiment [2], in [5], in experiment [6] and in experiment [7].
As for `CC1=C(C)S(=O)(=O)CCS1(=O)=O`, the outcome in [1], in [2], in [3], in experiment [4], in experiment [5] and in experiment [6] was inactive. For the same molecule, the molecule was classed as inactive in experiment [7] and in experiment [8].
For `CCOCCOCCO`, the outcome in [1], in [9], in experiment [2], in experiment [5], in experiment [6] and in experiment [7] was inactive.
For `CCc1cc(C2=C(C(=O)O)N(c3ccccc3C(F)(F)F)S(=O)(=O)c3ccccc32)cc2c1OCO2`, the call in [10], in experiment [11], in experiment [12], in [3], in experiment [4] and in experiment [5] was inactive. Also, the outcome in experiment [6], in experiment [7] and in experiment [8] was inactive.
Consider `NCCOCCOCCN`, for which the molecule was called inactive in experiment [1], in [9], in experiment [2], in experiment [5] and in experiment [6].
For the molecule `O=C(Oc1ccccc1)c1cccc(C(=O)Oc2ccccc2)c1`, the molecule was called inactive in experiment [1], in experiment [9], in [2], in experiment [5], in [6] and in experiment [7].
As for `CCCCCCCCCCCCCCOS(=O)(=O)O`, the AC50 with DIO1 (gene 1733) was 85.7 µM (active). For the same molecule, the result in experiment [5] and in experiment [6] was inactive.
With `Cc1c(C)c2c(c(C)c1O)CCC(C)(COc1ccc(CC3SC(=O)NC3=O)cc1)O2` (stereo unspecified), the outcome in experiment [13], in experiment [14], in experiment [15], in experiment [16], in [17] and in [18] was inactive. The outcome in [9], in experiment [2], in [12], in experiment [5], in experiment [6] and in [8] was inactive. The concentration at half-maximal activity (AC50) with DIO1 (gene 1733) was 85.9 µM (active); in experiment [10] it was 3.22 µM (active); in experiment [11], 7.83 µM (active); in experiment [19] it was 8.43 µM (active); in experiment [3] it was 3.97 µM (active); in experiment [4], 3.97 µM (active).
Consider `CCCCCCCCCC[N+](C)(C)[O-]`, for which the result in experiment [1], in experiment [9], in experiment [2], in experiment [5], in experiment [6] and in [7] was inactive.
Consider `CC(C)(O)c1ccc(CNC(=O)c2cccnc2Oc2ccc(F)cc2)cc1`, for which the outcome in experiment [10], in experiment [12], in experiment [19], in [5] and in experiment [6] was inactive. In addition, the AC50 in experiment [11] is 18.6 µM (active).
